JMJD2A Tudor = blocks the human JMJD2A Tudor domain; AlphaScreen JMJD2A-Tudor / H3K4me3 peptide binding; Potency, µM (titrated, usually from 114 µM), without a hit: top-dose activity change, negative = inhibition, actives largely listed as inhibitors; 390,000 tested, 4.4% active; AID 504339; further: on the % scale 0 is the no-effect control and ±100 the full control effect; nearly all actives have a fitted effect of over 50% in size
L3MBTL1 inh = blocks human L3MBTL1 | AlphaScreen L3MBTL1–H3K9me1 peptide binding | Potency, µM (series often up to 57.1 µM), without a hit: top-dose activity, negative = inhibition, most hits filed as inhibitors | 230,000 tested, 0.66% active; further: on the % scale 0 is the no-effect control and ±100 the full control effect; nearly all actives have a fitted effect of over 60% in size
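L3MBTL1 (50 nM) pre-complexed 30 min with biotinylated H3(1-15)K9me1 peptide (75 nM), then compounds added for 30 min at room temperature; AlphaScreen streptavidin donor/nickel chelate acceptor beads (10 ug/mL final) read after 30 min dark incubation.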
Sfp PPTase inh = blocks B. subtilis Sfp PPTase activity; Q9F4F7; Biochemical Sfp PPTase activity, qHTS; Potency, µM, for the others: largest response in the series, negative = inhibition, hits mostly inhibitors; 310,000 tested, 3.5% active; AID 1490;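 further: the enzyme is Sfp with the accession as filed and its product quenches rhodamine fluorescence; 0% = enzyme reaction without inhibitor and -100% = no enzyme wells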
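Buffer: 50 mM Hepes-Na pH 7.6, 10 mM MgCl2, 0.01% Nonidet P-40, 0.01% BSA. Enzyme 15 nM, pre-exposed to compound 15 min; substrates then added and fluorescence change tracked over 30 min.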
BAZ2B block = BAZ2B (human) inhibition; AlphaScreen BAZ2B-H3K14Ac peptide displacement; 360,000 tested, 4.4% active; Q9UIF8; Potency, µM (titrated, usually from 114 µM), without a hit: at the highest dose activity change, negative = inhibition, most hits filed as inhibitors; further: on the % scale 0 is the no-effect control and ±100 the full control effect; nearly all actives have a fitted effect of over 60% in size
Target sequence (Q9UIF8 whole entry, looked up): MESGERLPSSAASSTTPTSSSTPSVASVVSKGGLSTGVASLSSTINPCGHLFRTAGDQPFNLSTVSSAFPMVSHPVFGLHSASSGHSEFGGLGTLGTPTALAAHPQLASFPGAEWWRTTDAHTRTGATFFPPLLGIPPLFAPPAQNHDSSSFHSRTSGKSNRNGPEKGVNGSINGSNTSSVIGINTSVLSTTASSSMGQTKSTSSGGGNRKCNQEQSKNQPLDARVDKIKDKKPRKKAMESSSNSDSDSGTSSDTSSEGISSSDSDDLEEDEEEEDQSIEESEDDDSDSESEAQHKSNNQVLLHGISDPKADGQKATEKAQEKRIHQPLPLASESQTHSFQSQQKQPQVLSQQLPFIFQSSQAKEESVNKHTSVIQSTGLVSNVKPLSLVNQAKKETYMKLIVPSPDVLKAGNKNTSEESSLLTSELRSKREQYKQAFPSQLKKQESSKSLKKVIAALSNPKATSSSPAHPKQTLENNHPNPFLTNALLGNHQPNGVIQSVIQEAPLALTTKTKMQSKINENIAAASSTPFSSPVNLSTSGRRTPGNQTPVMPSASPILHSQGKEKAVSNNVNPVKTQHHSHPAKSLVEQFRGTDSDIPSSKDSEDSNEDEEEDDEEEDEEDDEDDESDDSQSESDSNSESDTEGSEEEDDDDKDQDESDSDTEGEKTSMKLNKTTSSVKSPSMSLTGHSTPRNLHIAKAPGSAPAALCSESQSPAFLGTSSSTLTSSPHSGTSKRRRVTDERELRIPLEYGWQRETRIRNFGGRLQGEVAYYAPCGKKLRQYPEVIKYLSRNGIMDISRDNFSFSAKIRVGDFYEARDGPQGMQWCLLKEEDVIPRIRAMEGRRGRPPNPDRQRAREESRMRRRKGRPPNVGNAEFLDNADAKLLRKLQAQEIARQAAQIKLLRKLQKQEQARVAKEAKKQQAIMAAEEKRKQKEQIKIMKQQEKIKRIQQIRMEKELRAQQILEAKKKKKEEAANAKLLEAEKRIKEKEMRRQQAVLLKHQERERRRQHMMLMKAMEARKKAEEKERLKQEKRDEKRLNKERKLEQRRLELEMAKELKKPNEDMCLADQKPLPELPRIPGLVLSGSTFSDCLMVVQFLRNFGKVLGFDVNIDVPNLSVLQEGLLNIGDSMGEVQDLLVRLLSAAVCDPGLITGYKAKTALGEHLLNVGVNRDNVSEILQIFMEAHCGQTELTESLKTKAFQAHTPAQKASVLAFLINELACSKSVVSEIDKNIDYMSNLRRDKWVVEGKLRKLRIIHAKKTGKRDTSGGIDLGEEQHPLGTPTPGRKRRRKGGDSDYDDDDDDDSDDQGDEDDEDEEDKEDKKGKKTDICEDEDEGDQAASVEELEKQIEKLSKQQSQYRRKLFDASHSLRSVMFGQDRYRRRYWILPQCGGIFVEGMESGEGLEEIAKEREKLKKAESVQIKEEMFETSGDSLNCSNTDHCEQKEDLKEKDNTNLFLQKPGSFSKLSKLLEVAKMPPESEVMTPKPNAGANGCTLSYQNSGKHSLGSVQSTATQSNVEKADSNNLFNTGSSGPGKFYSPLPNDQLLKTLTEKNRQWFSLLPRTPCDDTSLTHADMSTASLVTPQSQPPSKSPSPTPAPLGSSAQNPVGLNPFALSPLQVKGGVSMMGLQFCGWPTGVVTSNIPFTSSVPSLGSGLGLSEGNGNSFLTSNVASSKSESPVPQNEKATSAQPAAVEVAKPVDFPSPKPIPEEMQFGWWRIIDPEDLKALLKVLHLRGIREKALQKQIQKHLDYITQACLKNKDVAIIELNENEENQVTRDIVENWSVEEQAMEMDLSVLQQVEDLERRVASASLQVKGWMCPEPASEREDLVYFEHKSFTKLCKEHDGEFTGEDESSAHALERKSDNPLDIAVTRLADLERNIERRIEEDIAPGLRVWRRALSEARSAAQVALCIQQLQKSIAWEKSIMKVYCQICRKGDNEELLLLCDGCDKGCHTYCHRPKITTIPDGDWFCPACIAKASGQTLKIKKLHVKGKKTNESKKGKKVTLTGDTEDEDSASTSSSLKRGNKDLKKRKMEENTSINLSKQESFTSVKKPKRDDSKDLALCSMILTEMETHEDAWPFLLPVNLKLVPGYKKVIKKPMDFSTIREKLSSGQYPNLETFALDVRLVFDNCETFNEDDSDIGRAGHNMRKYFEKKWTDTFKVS
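Protein-peptide AlphaScreen: BAZ2B 50 nM, b-H3K14Ac 50 nM, 1x PBS pH 7.4 + 0.01% Tween-20. Preincubation 30 min RT; cpd 30 min RT (top 110 uM); beads 20 min RT, light-protected.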
G9a inh = blocks human histone lysine methyltransferase G9a | Q96KQ7 | G9a H3K9 monomethylation, AlphaScreen, 2 h | Potency, µM (top dose mostly 102 µM), inactives show at the top dose activity, negative = inhibition, most hits filed as inhibitors | 350,000 tested, 8.8% active; further: on the % scale 0 is the no-effect control and ±100 the full control effect; nearly all actives have a fitted effect of over 75% in size
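Signal arises when biotinylated H3K9 peptide, once monomethylated, bridges streptavidin donor and antibody-captured acceptor beads. Enzyme at 20 nM was preincubated 15 min with test compounds; peptide 500 nM and SAM 20 uM then reacted for 2 h.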
HP1b chromo inh = HP1-beta chromodomain-methylated histone interaction inhibition; Potency, µM (top dose mostly 114 µM), for the others: at the highest dose activity change, negative = inhibition, usual class: inhibitors; 390,000 tested, 0.56% active; P83916; AID 540317; AlphaScreen HP1-beta / biotin-H3K9me3 peptide binding; further: nearly all actives have a fitted effect of over 70% in size
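HP1-beta protein (50 nM final) preincubated 30 min at room temperature with biotinylated H3(1-18)K9me3 peptide (50 nM) in PBS pH 7.4, 0.01% Tween-20, then compound added for 30 min. AlphaScreen streptavidin donor/nickel chelate acceptor beads (10 ug/mL final), 30 min dark, luminescence read.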
Active calls of the source: *; ? = inconclusive; · = no result shown; ! = repeats disagree; [ ] = remark or other dose. In the library only some 12% were active in any assay of this set; here they are far more common. The call rests on the fitted dose curve; in most records, active means well fitted curve in the direction sought with a large enough effect; inconclusive means small, poorly fitted or top-dose-only effect, or another doubt; inactive means no such curve, though single readings can be large; an effect the other way counts as inactive or inconclusive. Potency means the concentration at half of the fitted maximal effect.

SMILES | JMJD2A Tudor | L3MBTL1 inh | Sfp PPTase inh | BAZ2B block | G9a inh | HP1b chromo inh
Cc1ccc(C)c(NC(=O)CN(C)C(=O)c2ccc3[nH]c4c(c3c2)CC(C)CC4)c1 (stereo not drawn) | -16.6% | -4.6% | · | ? | 9.5%[0.501 µM] | 0.6%
COc1ccccc1C(=O)C1CCCN(C(=O)c2cccc(-n3cccn3)c2)C1 (stereo not drawn) | -5.8% | -3.6% | 14.2% | -37.9% | -10.1% | 27.7%
Cc1c(C)n(Cc2ccc(F)cc2)c2ccc(C(=O)NCCN3CCOCC3)cc12 | ? | · | -11.3% | 50.1µM* | 50.1µM* | -14.4%
C[N+]1(CC2COC(c3ccccc3)(C3CCCCC3)O2)CCCCC1 (stereo not drawn) | · | · | 2.6% | · | ? | ·
Cc1ccc(Nc2c(-c3ccc(N4CCOCC4)cc3)nc3ccc(Cl)cn23)cc1 | -15.0% | · | · | · | -22.9%[59 µM] | 27.0%
CCSc1nc(O)cc(=O)[nH]1 | 2.8% | · | 18.7% | -17.9% | 7.0%[12.7 µM] | 49.9%
N#Cc1ccc(CN2CC[C@@]3(CCCN(C(=O)c4ccco4)C3)C2)cc1 | · | · | 20.0% | · | -1.7%[12.7 µM] | ·
S=C(NCCc1ccccc1)Nc1ccc(Nc2ccccc2)cc1 | 17.8µM* | -29.6% | -15.8% | 8.91µM* | · | 11.2µM*
COC(=O)Cc1[nH]n(-c2ccccc2)c(=O)c1C(C)=Nc1ccccc1 | -22.7% | 1.6% | 9.8% | -30.3% | 50.1µM* | 0.1%
CCNc1ccc(Br)cc(C(=O)/C=C/c2ccccc2Cl)c1=O | 44.7µM* | · | · | · | · | -35.4%
CCNc1nnc(CSc2nc3ccccc3s2)s1 | -20.6%[57.1 µM] | 3.1% | -1.7% | -3.9% | 4.47µM* | 55.8%
CCN(CC)S(=O)(=O)c1ccc(C(=O)N2CC(=O)Nc3ccc(F)cc3C2c2ccccc2)cc1 (stereo not drawn) | -20.1% | · | · | -10.5% | -1.6%[59 µM] | 21.8%
Cn1cc(S(=O)(=O)c2ccccc2)c(=O)c2cc(F)c(N3CCN(c4ccc(F)cc4)CC3)cc21 | -10.2% | · | · | 0.8% | 1.4%[59 µM] | -1.7%
O=C(O)CCc1ccc(-c2ccc(Cl)cc2)n1-c1cccc(C(F)(F)F)c1 | ? | · | · | 35.5µM* | 15.8µM* | -22.0%
Cn1c(N)c(C#N)c2c(c1=S)CSC(C)(C)C2 | 79.4µM* | -2.7% | 79.4µM* | -10.4% | 25.1µM* | 5.0%
CCOC(=O)c1cc(S(=O)(=O)NCc2ccc(C)cc2)[nH]n1 | -15.0% | · | · | 50.1µM* | 5.62µM* | 22.4%[57 µM]
Nc1cccc2nsnc12 | -15.4% | 2.2% | -22.4% | -4.6% | 11.2µM* | -7.2%
COc1cc(OC)cc(C(=O)NNC(=S)Nc2ccccc2OC)c1 | -10.5% | -4.1% | 3.1% | -7.2% | 39.8µM* | 21.3%
CCOc1ccc(/C=C/C(=O)c2cc(Br)ccc(=O)c2O)cc1 | 50.1µM* | -26.1% | 20µM* | 44.7µM* | 7.94µM* | -54.6%
Cn1nc(-c2ccccc2F)c2cc(C(=O)N3CCN(c4ccc(F)cc4)CC3)sc21 | ? | · | · | · | ? | -1.3%
Cc1ccc(S(=O)(=O)N2CCN(S(=O)(=O)c3ccccc3Br)CC2)cc1 | -4.8% | 5.5% | · | · | · | 24.8%
O=C(O)c1csc(-c2ccc(Cl)cc2)n1 | -20.5% | 4.0% | -9.4% | ? | 56.2µM* | -1.6%
CCOC(CNC(=O)c1ccc2c(c1)ncn2-c1ccccc1OC)OCC | -4.5% | · | 11.5% | -3.4% | 14.6% | 71.7%
CC(C)(C)C(=O)OCc1cc(=O)n2nc(C3CCCCC3)sc2n1 | -22.3% | · | · | -12.1% | 12.7%[59 µM] | -20.1%
Cc1ccc(C)c(S(=O)(=O)N2CCCOC2CNC(=O)C(=O)NCCCn2ccnc2)c1 (stereo not drawn) | -33.1% | -22.8% | 1.6% | 44.7µM* | 2.4%[59 µM] | ?
SMILES | JMJD2A Tudor | L3MBTL1 inh | Sfp PPTase inh | BAZ2B block | G9a inh | HP1b chromo inh
CC(C)[C@H](NS(=O)(=O)c1ccccc1)C(=O)OCc1cc([N+](=O)[O-])cc2c1OCOC2 | -27.4% | · | · | · | · | 13.6%
O=C(Nc1ccc(N2CCN(C(=O)c3ccccc3)CC2)cc1)c1cc2ccccc2o1 | 5.3% | -1.3% | 8.4% | 3.3% | 9.4%[59 µM] | 22.5%
CCOc1ccccc1Oc1coc2cc(OCC(=O)O)ccc2c1=O | -15.3% | ? | 22.8% | -32.2% | 14.1µM* | -21.3%
Cn1c(=S)[nH]c2sc3c(c2c1=O)CCC(C(C)(C)C)C3 (stereo not drawn) | · | · | 18.7% | 2.8% | 39.8µM* | ·
FC(F)(F)c1ccc(NC(=S)NCc2ccccc2)cc1 | 13.1% | 14.2% | 3.8% | 6.6% | 23.8% | 24.1%
COC(=O)c1c(NC(=O)Cc2ccc(OC)c(S(=O)(=O)N3CCOCC3)c2)sc(C)c1C | -29.7% | -0.6% | · | -25.9% | 50.1µM* | -9.2%
O=S1(=O)CCN(Cc2ccccc2C(F)(F)F)CC1 | -19.3% | -5.4%[11.4 µM] | 22.3% | -19.4% | -5.6% | 27.5%
Cc1ccc(C2N(c3nccs3)C(=O)C3CCCN32)cc1 (stereo not drawn) | 20µM* | 1.6% | ? | ? | 12.6µM* | 13.6%
Cc1ccc(-n2c(N)c(C(=O)N3CCCCC3)sc2=S)cc1 | ? | · | 44.7µM* | ? | 8.91µM* | 15.8µM*
O=C(COc1ccc(S(=O)(=O)NC2CCCCC2)cc1)NC1CCCC1 | -5.1% | 7.7% | 1.5% | 4.1% | -10.6%[0.501 µM] | 70.1%
CN(C(=O)c1ccc(NC(=O)Cc2cccc(NC(=O)C3CCCN(C(=O)C4CC4)C3)c2)cc1)C1CC1 (stereo not drawn) | -33.1% | · | · | · | · | 12.8%
Cc1cccc(CN2C(=O)c3ccccc3S(=O)(=O)c3ccc(C(=O)N4CCCC4)cc32)c1 | -5.7% | · | · | -18.1% | 4.7%[59 µM] | 25.0%
Cc1ccc(CNC(=O)CS(=O)Cc2nc(-c3ccccc3F)oc2C)cc1 (stereo not drawn) | ? | · | -0.8% | -15.2% | ? | -5.6%
COc1ccc(CN2CCN(C(=O)c3cccnc3)CC2)cc1Br | 3.16µM* | -2.9% | 79.4µM* | 35.5µM* | 17.8µM* | ?
COc1ccc(N=Nc2nc(-c3ccccc3)c(-c3ccccc3)[nH]2)cc1 | 8.91µM* | 15.8µM* | 14.8% | 8.91µM* | 15.8µM* | 28.2µM*
CN(C)c1ccc(/C=C2\CCCCC2=O)cc1 | ? | -7.2% | -0.1% | ? | 50.1µM* | -9.2%
CC(C)c1ccc2[nH]c(O)c(N=NC(=O)c3cccc(S(=O)(=O)Nc4ccccc4Cl)c3)c2c1 | -10.8% | -3.5% | -7.6% | 2.2% | -24.5% | 8.9%
COc1ccc(C)c2sc(N(Cc3cccnc3)C(=O)C3CCCCC3)nc12 | -28.2% | · | · | -6.4% | -30.5%[59 µM] | 30.7%
CN1CCN(C2=C(Cl)C(=O)c3ccccc3C2=O)CC1 | 22.4µM* | · | · | · | · | ?
CC1CC1C(=O)Nc1nc(-c2cccs2)c(-c2cccs2)s1 (stereo not drawn) | -6.6% | -10.5% | 50.1µM* | -28.9% | ? | 45.9%
